Measurements as given in the supplement of paper PMC6555819.

Columns and labels:
Assay in all cases: PBM binding z-score (relative to random genomic background probes); higher = stronger binding; sequences stand for … in GC…GCGATTGACAGCGTAGAATGAAGG
[1] = system: RARb homodimer (NR concentration 270 nM)
Method in brief: (§1)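 Custom Agilent 4×180K protein-binding microarrays carried double-stranded probes, each with a 34-nt variable region. These regions held direct-repeat seeds, single-nucleotide variants, half-site ablations and random human genomic background sequences. Ligand-free nuclear receptor dimers were incubated on the arrays for 1 h, antibodies against each partner (one per run) detected binding, and scanned fluorescence was regression-normalized. Binding z-scores take the random background probes as reference.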

[2] = system: RARg:RXRa (NR concentration 270 nM, RXRa partner concentration 90 nM)
Method in brief: as §1

[3] = system: RARg homodimer (NR concentration 270 nM)
Method in brief: as §1

[4] = system: RXRa DBDmut IVT, anti-RXR (DBD mutation: RXRa K156A/R161A, NR concentration 90 nM)
Method in brief: as §1

[5] = system: RXRa homodimer (NR concentration 180 nM)
Method in brief: as §1

[6] = system: THRa:RXRa (NR concentration 90 nM, RXRa partner concentration 90 nM)
Method in brief: as §1

[7] = system: THRa homodimer (NR concentration 90 nM)
Method in brief: as §1

[8] = system: VDR homodimer (NR concentration 270 nM)
Method in brief: as §1

Sequence | PBM binding z-score [1] | PBM binding z-score [2] | PBM binding z-score [3] | PBM binding z-score [4] | PBM binding z-score [5] | PBM binding z-score [6] | PBM binding z-score [7] | PBM binding z-score [8]
AGAACGAGGGCACGCGGAGTTGATAGCAGAGTAG | 1.42 | 2.32 | 2.41 | 1.91 | 1.66 | 1.82 | -0.0223 | 1.18
GCTGCTAGGTCAACTCATGGTCAGCTAAAGCTCG | 3.69 | 5.16 | 5.42 | 1.45 | 2.86 | 3.17 | 1.15 | 0.269
TGTAGTTGGTCAAAGGTCACACACTCGAAATGCG | 4.97 | 7.09 | 6.06 | 1.24 | 8.07 | 4.1 | 2.18 | 2.51
ATCGCTAGGTAAAGATAGTTCAGTGAATGCAAAT | 0.559 | 0.136 | 0.387 | -0.61 | -0.287 | 0.234 | -0.407 | -0.0178
AGAATGAGGTTATTAAGATCAGGCAATTGCGGTC | 0.685 | 1.05 | 0.712 | 1.89 | 1.65 | 2.22 | 0.632 | 1.24
CCTACTGGGCCATTCAGAGGTCGTTGATCATATG | 1.58 | 1.55 | 0.872 | 0.268 | 1.05 | 1.28 | 0.339 | 2.12
GCGACTGGGGCACCAGCAGGTTACCATAACTTAA | 0.971 | 1.13 | 0.678 | -0.795 | 0.401 | 1.07 | -0.0837 | -0.699
